# KCNQ2 inh – blocks the rat KCNQ2 potassium channel | CHO-K1 KCNQ2, FluxOR thallium flux, 20 min; stronger effect = lower value | 1.1% of 310,000 active | AID 2156 | B-score at 10 µM | O88943;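 active = fluorescence ratio B-score at most minus 3 library SDs, with starting brightness B-score within 2 library SDs, cut at about -5.5 in these data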
# KCNQ2 enhance – potentiators of rat KCNQ2 potassium channel | O88943 | CHO-K1 KCNQ2, FluxOR thallium flux fluorescence; stronger effect = higher value | B-score at 10 µM | 0.54% of 310,000 active | AID 2239;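 active = fluorescence ratio B-score at least 3 SD of library B-scores, with initial fluorescence B-score within 3 of them, cut at about 5.3 in these data; same plate scores as AID 2156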;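 also: B-score of peak minus minimum over baseline fluorescence ratio after K+ and Tl+ stimulus; positive B-score means potentiation of KCNQ2 with more thallium influx and brighter signal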
# Kir21 conf inh – confirmation of mouse Kir2.1 potassium channel inhibitors; Kir2.1-expressing cells, FluxOR thallium flux fluorescence; stronger effect = lower value; shares compounds with KCNQ2 enhance; AID 2032; Tl flux remaining, % of negative control (stronger effect = lower value), % at 10 µM; 41% of 2,300 active;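 active = Primary-screen hit whose thallium flux fell at least 3 control SD below untreated wells in both duplicates, with normal baseline fluorescence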;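 also: 0% = blank wells without stimulus and 100% = stimulated no-compound controls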
# HEK293 ctr – alters thallium flux in parental HEK293 cells, Kir2.1 counter-screen; 19% of 2,300 active; FluxOR signal as % of negative control (100 = no effect), % at 10 µM; shares compounds with KCNQ2 enhance; FluxOR thallium flux fluorescence; 0% = unstimulated blank wells;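 active = dye signal at least 3 control SD above or below untreated wells in both duplicates, raw fluorescence within 3, either direction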;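 also: percent is based on the flux ratio of peak minus minimum fluorescence over baseline F0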
# CHO-K1 Tl ctr – counter-screen for KCNQ2 potentiators: effect in parental CHO-K1 cells | shares compounds with KCNQ2 enhance | FluxOR thallium flux fluorescence; zero = vehicle mean+3SD, 100% = vehicle-minus-blank window | activity increase over 3SD of controls, % at 10 µM | 43% of 1,200 active | AID 2282;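 active = signal rise of at least 3 SD above the untreated control mean, in both duplicate wells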;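 also: counter screen of KCNQ2 potentiator hits so any rise reflects channel-independent effects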
# KCNQ1 sel pot – selectivity of KCNQ2 potentiators: effect on human KCNQ1; shares compounds with KCNQ2 enhance; CHO KCNQ1 stable, FluxOR thallium flux fluorescence; beyond 3SD, as % of vehicle-control signal; activation over 3SD threshold, % at 10 µM; 28% of 1,200 active;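 active = fluorescence ratio rise of at least 3 SD of vehicle wells above their mean, in both replicate wells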;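 also: 0% = vehicle mean plus 3 SD and 100% = vehicle minus unstimulated blank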
# KCNQ2 pot confirm – rat KCNQ2 channel potentiator confirmation; shares compounds with KCNQ2 enhance; CHO-KCNQ2 cells, FluxOR thallium flux fluorescence; potentiation, less the hit threshold, % at 10 µM; 68% of 1,200 active; AID 2287;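 active = fluorescence ratio rising 3 SD or more over the vehicle control mean in both replicates, plus primary screen hit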;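 also: peak minus minimum thallium fluorescence divided by baseline after K/Tl stimulus; 0% = vehicle mean plus 3 SD and 100% = vehicle minus unstimulated blank difference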
# Kir2-1 sel – mouse Kir2.1 off-target activity of KCNQ2 potentiators; 2% of 1,200 active; shares compounds with KCNQ2 enhance; activity over 3SD threshold, % at 10 µM; HEK293 Kir2.1, FluxOR thallium flux fluorescence;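 active = fluorescence ratio rise of at least 3 SD above the vehicle-control mean, seen in both replicates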;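 also: 0% = vehicle mean plus 3 SD and 100% = vehicle minus no-stimulus blank window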
# KCNQ2 W236L pot – potentiates the retigabine-insensitive rat KCNQ2 W236L mutant channel; 10% of 940 active; shares compounds with KCNQ2 enhance; AID 2558; CHO KCNQ2-W236L, automated patch clamp current; current increase over 3SD of negative controls (%), stronger effect = higher value, % at 25 µM;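 active = current increase at least 3 SD of the untreated controls above them in both duplicate recordings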
# Target sequence (O88943 whole entry W236L, looked up): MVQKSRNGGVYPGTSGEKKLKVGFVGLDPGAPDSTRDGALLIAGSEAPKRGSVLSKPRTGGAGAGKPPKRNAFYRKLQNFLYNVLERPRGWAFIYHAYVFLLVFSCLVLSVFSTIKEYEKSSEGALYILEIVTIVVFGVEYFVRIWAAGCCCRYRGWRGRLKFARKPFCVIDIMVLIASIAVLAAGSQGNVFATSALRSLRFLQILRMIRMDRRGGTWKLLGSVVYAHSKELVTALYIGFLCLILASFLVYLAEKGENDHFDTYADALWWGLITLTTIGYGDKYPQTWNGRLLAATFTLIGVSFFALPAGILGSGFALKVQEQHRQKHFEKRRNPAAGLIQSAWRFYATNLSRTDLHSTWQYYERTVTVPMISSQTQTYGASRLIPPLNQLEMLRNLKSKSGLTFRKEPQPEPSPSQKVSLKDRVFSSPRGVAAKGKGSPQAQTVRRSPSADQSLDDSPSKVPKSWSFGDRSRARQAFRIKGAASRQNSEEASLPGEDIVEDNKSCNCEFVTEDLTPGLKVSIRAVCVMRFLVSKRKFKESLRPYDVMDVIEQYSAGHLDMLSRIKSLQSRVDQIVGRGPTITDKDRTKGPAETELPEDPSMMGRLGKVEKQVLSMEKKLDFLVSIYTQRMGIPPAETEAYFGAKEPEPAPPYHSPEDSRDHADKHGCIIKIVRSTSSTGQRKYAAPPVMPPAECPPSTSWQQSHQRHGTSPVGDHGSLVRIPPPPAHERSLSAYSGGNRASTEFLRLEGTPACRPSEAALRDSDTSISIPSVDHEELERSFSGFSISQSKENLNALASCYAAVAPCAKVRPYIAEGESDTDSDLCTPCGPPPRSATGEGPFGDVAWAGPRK
# * marks the source's active call; other numbers are inactive results; i = inactive; · = not tested or not shown. The list is not random: actives were taken first. Their share in the collection is about 1.6%.
SMILES,KCNQ2 inh,KCNQ2 enhance,Kir21 conf inh,HEK293 ctr,others
CCCc1nc(SCC(=O)c2ccccc2)c2c(=O)n(C)c(=O)n(C)c2n1,i,25*,i,i,CHO-K1 Tl ctr=67*;KCNQ1 sel pot=79*;KCNQ2 pot confirm=56*;Kir2-1 sel=-26;KCNQ2 W236L pot=i
CCCCc1cc(O)c(CCCC)c(O)c1,i,8.7*,·,·,CHO-K1 Tl ctr=-16;KCNQ1 sel pot=-15;KCNQ2 pot confirm=38*;Kir2-1 sel=-55;KCNQ2 W236L pot=i
CCOC(=O)c1cc2c(=O)n3ccccc3nc2n(CCCOC)c1=NC(=O)C(C)(C)C,i,1.1,·,·,
O=C(COC(=O)c1ccc2ccccc2n1)c1ccc(F)cc1,i,0.91,·,·,
Cc1ccccc1CN1CCN(C(=O)c2ccc(F)cc2)CC1,i,·,·,·,
COc1ccc(C(=O)NC(=S)N(Cc2ccccc2)Cc2ccccc2)cc1,i,19*,i,199%*,CHO-K1 Tl ctr=136*;KCNQ1 sel pot=-6;KCNQ2 pot confirm=-1;Kir2-1 sel=-28;KCNQ2 W236L pot=i
CC(C)c1cccc(C(C)C)c1NC(=O)c1ccccc1,i,0.16,·,·,
COc1ccc(CCCC(=O)NCc2ccccc2)cc1C,i,·,·,·,
CCOc1ccc(NC(=O)CN2CCC(n3cnc4cc(F)ccc43)CC2)cc1,i,0.63,·,·,
CCc1nc(SCC(=O)N2CCCCC2)c2c(=O)n(C)c(=O)n(C)c2n1,i,9.1*,i,i,CHO-K1 Tl ctr=-21;KCNQ1 sel pot=-20;KCNQ2 pot confirm=42*;Kir2-1 sel=-13;KCNQ2 W236L pot=i
O=C(NC(=S)Nc1ccc(C(F)(F)F)cc1)c1csnn1,i,21*,i,398%*,CHO-K1 Tl ctr=2.2*;KCNQ1 sel pot=-26;KCNQ2 pot confirm=69*;Kir2-1 sel=-23;KCNQ2 W236L pot=i
COc1ccccc1OCc1nc2ccccc2[nH]1,i,·,·,·,
CCOC(=O)C1CCN(C2=C(NS(=O)(=O)c3ccc(Cl)cc3)C(=O)c3ccccc3C2=O)CC1,i,·,·,·,
CCc1nnc(NC(=O)c2nc(S(=O)(=O)Cc3cccc(C)c3)ncc2Cl)s1,i,18*,·,·,CHO-K1 Tl ctr=5.0*;KCNQ1 sel pot=-1;KCNQ2 pot confirm=64*;Kir2-1 sel=-57;KCNQ2 W236L pot=19%*
CN1CCC(OC(=O)c2ccc(Br)cc2)CC1,i,0.43,·,·,
NCC12CC3CC(C1)CC(c1ccc(Br)cc1)(C3)C2,i,·,34%*,i,
CC1CCN(CC(CS(=O)(=O)c2ccc([N+](=O)[O-])cc2)N2CCC(C)CC2)CC1 (stereo not given),i,·,·,·,
O=C(NC(=S)NCCC1=CCCCC1)c1ccco1,i,12*,i,229%*,CHO-K1 Tl ctr=-9;KCNQ1 sel pot=-26;KCNQ2 pot confirm=34*;Kir2-1 sel=-40;KCNQ2 W236L pot=i
CCn1cc(C(=O)NC2CCCc3c2cnn3-c2cccc(C)c2C)cn1 (stereo not given),i,·,·,·,
Cc1ccc(NC(=S)NCc2ccc(F)cc2)c(C)c1,i,5.5*,i,i,CHO-K1 Tl ctr=-7;KCNQ1 sel pot=-8;KCNQ2 pot confirm=42*;Kir2-1 sel=-53;KCNQ2 W236L pot=i
COc1cc(CC(=O)NC2CCCc3ccccc32)cc(OC)c1OC (stereo not given),i,0.39,·,·,
O=C(COC(=O)C1CCN(c2ccc(C(F)(F)F)cn2)CC1)c1ccc(F)cc1,i,·,·,·,
CCOC(=O)C1(Cc2cccc(Cl)c2)CCCN(C(=O)c2cc(C(C)C)nn2C)C1 (stereo not given),i,·,·,·,
COC(=O)c1ccc2c(c1)C(C)(C)C(/C=C/c1ccc(O)cc1)=[N+]2C,i,·,·,·,
O=C(COC(=O)Cc1cccs1)Nc1ccc(OC(F)(F)F)cc1,i,·,·,·,
COc1ccc(/C=C2/C(=O)OCc3cc(OC)c(OC)cc32)cc1,i,·,·,·,

# Bioassay records as filed in PubChem.
